# Reference: PubChem BioAssay (NCATS)
# Results filed as inconclusive are left out. A call without a number means that no potency is given here. The source made the active and inactive calls. Calls come from the whole dose curve; as a rule, active = well fitted inhibition curve with a large enough effect; inconclusive = small, poorly fitted or top-dose-only effect; inactive = flat fitted curve, though single readings scatter.
# Assay: qHTS of Trypanosoma Brucei Inhibitors: LOPAC Validation (AID 624147)
# Details: purified enzyme assay, luminescence, 45 min; series mostly up to 57.5 µM
# Text: Members of the Trypanosomatidae family of parasitic protozoans cause a spectrum of diseases throughout the tropical and subtropical world. Sleeping sickness, caused by two subspecies of Trypanosoma brucei, is endemic to areas of sub-Saharan Africa, while Chagas' disease, a manifestation of Trypanosoma cruzi infection, is prevalent throughout Central and South America. In addition, many species of Leishmania are responsible for a range of cutaneous and visceral diseases, causing ulcers, destructive lesions and kalaazar, a lethal infection of the viscera. These diseases cause severe public health and economic burdens on populations that are often already caught in a tragic cycle of poverty, poor nutrition and disease. Collectively, parasites of the trypanosomatid family infect 30 million people worldwide (~500 million live in endemic areas), and account for ~130K deaths annually. Existing treatments have developed little in the past 50 years, and suffer from toxicity, poor efficacy and resistance; the goal of this project is to develop lead drugs that will be suitable for entry into pre-clinical trials.
# Glycolysis in axenically cultured T. cruzi, representing the intracellular pathogenic stage, is also essential for these parasites. {Engel, 1987} This project aims to discover and optimize selective inhibitors of the glycolytic enzyme pyruvate kinase (PYK) from Trypanosoma brucei, the parasite that causes sleeping sickness. […] Trypanosomatid PYKs show significant differences from their human counterparts including only 47-50% sequence identity and different allosteric and activation properties.{Callens, 1992} To this end, a qHTS was done against the MLSMR to discover inhibitors.
# NIH Molecular Libraries Probe Production Network [MLPCN]
# NIH Chemical Genomics Center [NCGC]
# PI Name: Malcolm Walkinshaw, University of Edinburgh
# 2 uL of TbPYK/substrate buffer (columns 1-3, 5-48) are dispensed into Greiner white solid bottom 1536-well assay plates; column 4 receives only TEA buffer as 0x TbPYK controls. Compounds are then transferred via Kalypsys pin tool equipped with 1536-pin array (10 nL slotted pins, V&P Scientific, San Diego, CA). Following addition of compound, 2 uL of ADP (130 uM final concentration, all columns) is added to initiate the reaction. The plates are then incubated at room temperature for 45 minutes. Kinase-Glo Plus reagent is added (3 uL) and plates incubated for 10 minutes, before being transferred to a ViewLux high-throughput CCD imager (PerkinElmer) wherein single end-point measurements of luminescence are acquired using a clear filter. All reagents are diluted in an assay buffer consisting of 50 mM TEA (pH 7.2), 100 mM KCl, 10 mM MgCl2, 0.05% BSA and 0.01% Tween-20.
# All screening operations will be performed on a fully integrated robotic system (Kalypsys, San Diego, CA) containing one RX-130 and two RX-90 anthropomorphic robotic arms (Staeubli, Duncan, SC). Library plates will be screened starting from the lowest and proceeding to the highest concentration. Vehicle-only plates, with DMSO being pin-transferred to columns 5-48, will be inserted uniformly at the beginning and the end of each library in order to monitor and record any shifts in the background, which can be affected by reagent dispensers or loss in enzyme activity over time. Screening data will be corrected, normalized, and concentration-effect relationships will be derived by using publicly-available curve fitting algorithms developed in-house (http://ncgc.nih.gov/pub/openhts).
row,SMILES,Potency
1,NS(=O)(=O)C#Cc1ccccc1,inactive
2,COc1cccc(OC)c1OCCNCC1COc2ccccc2O1 (stereo not given),inactive
3,COC1=C(OC)C(=O)c2ccccc2C1=O,inactive
4,O=C(O)CNC(=O)C(CS)Cc1ccccc1 (stereo not given),inactive
5,Brc1c(Br)c(Br)c2n[nH]nc2c1Br,inactive
6,NO,inactive
7,O=C(O)c1cc(=O)c2ccccc2[nH]1,inactive
8,NC(=O)C(=O)O,inactive
9,O=c1[nH]c2cc(C(F)(F)F)ccc2n1-c1cc(C(F)(F)F)ccc1O,inactive
10,CC(C)NC[C@@H](O)c1ccc(O)c(O)c1,inactive
11,OCC1O[C@H](O)C(Cl)C(O)C1O (stereo not given in full),inactive
12,CC12C(=O)OC(=O)C1(C)C1CCC2O1 (stereo not given),inactive
13,O=C(c1ccc(Cl)cc1)N1CCN(c2ccc([N+](=O)[O-])c3ncccc23)CC1,inactive
14,OC[C@H]1O[C@@H](n2cnc3c(Nc4ccccc4)ncnc32)[C@H](O)[C@@H]1O,inactive
15,O=C(O)CC1CCCc2ccccc2C1O (stereo not given),inactive
16,C=CC(=O)c1ccc(CCCCCC)cc1,inactive
17,N=C(N)SCCc1ccc(CCSC(=N)N)cc1,inactive
18,Nc1nc(Cl)nc2c1ncn2[C@@H]1O[C@H](CO)[C@@H](O)[C@H]1O,inactive
19,O=S(=O)(c1cccc2c(I)cccc12)N1CCCNCC1,inactive
20,Ic1ccc(N2CCN(Cc3c[nH]c4ncccc34)CC2)cc1,inactive

row,SMILES,Potency
1,CC(N)C(=O)OC(C)(C)Cc1ccc(Cl)cc1 (stereo not given),inactive
2,NC[C@@H]1O[C@H](C23CC4CC(CC(C4)C2)C3)Cc2c1ccc(O)c2O,inactive
3,Fc1cccc(/C=N/N=C/c2cccc(F)c2)c1,inactive
4,CO/N=C(\C(=O)N[C@@H]1C(=O)N2C(C(=O)O)=C(COC(C)=O)CS[C@H]12)c1csc(N)n1,inactive
5,CCCC1(C)C(C#N)(C#N)C1(C#N)C#N,inactive
6,CC1OC1P(=O)(O)O (stereo not given),inactive
7,O=C(O)c1cc(=O)c2c(Cl)cc(Cl)cc2[nH]1,inactive
8,COC(=O)c1c(C)[nH]c(C)c1C(=O)c1ccccc1Cc1ccccc1,inactive
9,COc1ccccc1N1CCN(CCCCNS(=O)(=O)c2cccc3c(N(C)C)cccc23)CC1,inactive
10,CNc1ncnc2c1ncn2[C@@H]1O[C@H](CO)[C@@H](O)[C@H]1O,inactive
11,COc1ccc(/C=C/C(=O)Nc2ccccc2C(=O)O)cc1OC,inactive
12,O=C(CCCCCN1CCN(c2ccccc2-c2ccccc2)CC1)NC1CCCc2ccccc21 (stereo not given),inactive
13,CCC1C(=O)OCC1Cc1cncn1C (stereo not given),inactive
14,Nc1nc(SCc2ccc([N+](=O)[O-])cc2)c2ncn([C@@H]3O[C@H](CO)[C@@H](O)[C@H]3O)c2n1,inactive
15,CN1CCc2cc(O)c(O)cc2C(c2ccccc2)C1 (stereo not given),inactive
16,CC(COc1ccc(/C=C/c2ccccc2)cc1)[N+](C)(C)C (stereo not given),inactive
17,OC[C@H]1O[C@@H](n2cnc3c(NC4CCCC4)ncnc32)[C@H](O)[C@@H]1O,inactive
18,CCCCC/C=C\CC(O)/C=C/c1cccc(CC(O)CCCCO)n1 (stereo not given),inactive
19,C[N+](C)(C)CC(=O)[O-],inactive
20,c1ccc(-c2ccccn2)nc1,inactive
